Experimental data published in PubChem BioAssay (EPA / NIEHS).
Results filed as inconclusive are left out. Some structures have more than one record in an assay (separate samples or runs), and their calls can disagree. Active and inactive are the calls of the source. How the source made its calls: active means hit-call score of the fitted dose curve at least 0.9, where 1 is the maximum; inconclusive means response in the unintended direction; inactive means score below 0.9.

Key:
[1] = molecular target: rat Glutamate, AMPA Site (AMPA), Gria1 (gene 50592) (UniProt P19490); assay: NVS_LGIC_rAMPA: NovaScreen (NVS) Ligand-Gated Ion Channel Assay for rat Glutamate, AMPA Site (AMPA) (AID 2283324)
Summary of the method: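 Screening at 25 uM in duplicate preceded concentration series reaching 50 uM for qualifying compounds. Radioligand displacement on rat forebrain membranes, 1 h, filter-based scintillation readout; reduced binding relative to DMSO.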

[2] = molecular target: rat Opioid Receptor, Non-selective Binding, Oprm1 (gene 25601) (UniProt P33535); assay: NVS_GPCR_rOpiate_NonSelective: NovaScreen (NVS) G Protein-Coupled Receptor Assay for rat Opioid Receptor, Non-selective Binding (AID 2283318)
Summary of the method: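 Filter-based radioligand displacement using rat forebrain membrane preparations, measured 1.5 h post-dosing. Single-concentration duplicate screen at 25 uM, follow-up in concentration series; activity taken as signal loss relative to DMSO.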

[3] = NVS_IC_rCaDHPRCh_L: NovaScreen (NVS) Ion Channel Assay for rat Calcium Channel, Type L, Dihydropyridine Site (CaDHPRCh_L) (AID 2283320)
Summary of the method: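 Rat cortex membrane preparation; dihydropyridine-site radioligand displacement read 1 h post-dose by filtration and scintillation. Primary single-point screen 25 uM in duplicate, then concentration series to 50 uM maximum; DMSO as negative control.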

[4] = molecular target: Sodium channel protein type 1 subunit alpha (Rattus norvegicus) (UniProt P04774); assay: NVS_IC_rNaCh_site2: NovaScreen (NVS) Ion Channel Assay for rat Sodium Channel, Site 2 (NaCh) (AID 2283322);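 further: hit means loss of radioligand binding signal relative to DMSO so AC50 marks displacement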
Summary of the method: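 Initial duplicate single-point testing at 25 uM, followed by concentration-response runs for actives. Binding of radioligand to rat forebrain membranes quantified after 1 h via filter-based radiodetection.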

[5] = NVS_IC_rCaBTZCHL: NovaScreen (NVS) Ion Channel Assay for Calcium Channel, Type L, Benzothiazepine Site (CaBTZCHL) (AID 2283337)
Summary of the method: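 Rat cortical membrane preparation incubated 1.5 h with compound and benzothiazepine-site radioligand; loss of filter-bound counts versus DMSO marks displacement. Initial duplicate testing at 25 uM, actives followed up in concentration series.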

[6] = molecular target: human Peripheral-type Benzodiazepine Receptor (PBR), TSPO (gene 706) (UniProt P30536); assay: NVS_MP_hPBR: NovaScreen (NVS) Membrane Protein Assay for human Peripheral-type Benzodiazepine Receptor (PBR) (AID 2283331);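 further: hits reduce radioligand binding relative to DMSO baseline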
Summary of the method: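 Using human colon-derived membranes, this one-endpoint binding test reads radioligand loss by scintillation after 1 h. Screening started at 25 uM in duplicate, with positive and negative controls on every plate, and actives moved to dose series.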

NCBI gene 24521 = assay: NVS_IC_rKATPCh: NovaScreen (NVS) Ion Channel Assay for rat Potassium Channel, ATP-Sensitive (KATPCh) (AID 2283319)
Summary of the method: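 Primary duplicate screen at 25 uM, then singleton concentration series to 50 uM maximum, in a rat cortex membrane radioligand displacement assay. Binding measured by filtration and scintillation 2 h post-dose; DMSO baseline.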

[7] = molecular target: rat Thyrotropin Releasing Hormone Receptor (TRH), Trhr (gene 25570) (UniProt Q01717); assay: NVS_GPCR_rTRH: NovaScreen (NVS) G Protein-Coupled Receptor Assay for rat Thyrotropin Releasing Hormone Receptor (TRH) (AID 2283329);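 further: hit means lower bound tracer signal versus DMSO baseline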
Summary of the method: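 Cell-free radioligand binding on rat forebrain membranes; bound tracer measured by filter-based scintillation counting 4 hours after dosing. Loss of signal versus DMSO baseline indicates displacement; primary screen at 25 uM in duplicate, actives then run in concentration series.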

[8] = molecular target: rat Peripheral-type Benzodiazepine Receptor (PBR), Tspo (gene 24230) (UniProt P16257); assay: NVS_MP_rPBR: NovaScreen (NVS) Membrane Protein Assay for rat Peripheral-type Benzodiazepine Receptor (PBR) (AID 2283335)
Summary of the method: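 Competitive displacement of specific radioligand from rat kidney membrane PBR, read by filtration and scintillation after 1 h. Compounds first tested at 25 uM in duplicate, then in concentration series; signal loss relative to DMSO.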

[9] = molecular target: rat Glutamate, NMDA Agonist Site (GluNMDA), Grin1 (gene 24408) (UniProt P35439); assay: NVS_LGIC_rGluNMDA_Agonist: NovaScreen (NVS) Ligand-Gated Ion Channel Assay for rat Glutamate, NMDA Agonist Site (GluNMDA) (AID 2283327)
Summary of the method: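 Radioligand displacement at the agonist site on rat forebrain membrane preparations, read by filter scintillation after 1 h. Chemicals were first run at 25 uM in duplicate; those passing threshold were titrated to a 50 uM maximum.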

[10] = molecular target: rat Gamma-Aminobutyric Acid Type A Receptor, Non-Selective (GABAR-NonSelective), Gabra1 (gene 29705) (UniProt P62813); assay: NVS_LGIC_rGABAR_NonSelective: NovaScreen (NVS) Ligand-Gated Ion Channel Assay for rat Gamma-Aminobutyric Acid Type A Receptor, Non-Selective (GABAR-NonSelective) (AID 2283326)
Summary of the method: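 Compounds were first screened in duplicate at 25 uM, with actives run as singleton concentration series (max 50 uM). Binding of a radioligand to rat whole-brain GABA-A preparation was measured by filtration and scintillation counting after 1 h, DMSO baseline.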

[11] = molecular target: bovine Gamma-Aminobutyric Acid Type A Receptor Agonist (GABAR Agonist), GABRA1 (gene 780973) (UniProt P08219); assay: NVS_LGIC_bGABAR_Agonist: NovaScreen (NVS) Ligand-Gated Ion Channel Assay for bovine Gamma-Aminobutyric Acid Type A Receptor Agonist (GABAR Agonist) (AID 2283338)
Summary of the method: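 Radioligand binding to bovine cerebellar membranes in agonist format, read by filter-based scintillation counting after 1 h. Primary screen in duplicate at 25 uM, with actives followed in concentration series. Gain of signal versus DMSO.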

[12] = molecular target: Small conductance calcium-activated potassium channel protein 1 (Rattus norvegicus) (UniProt P70606); assay: NVS_IC_rKCaCh: NovaScreen (NVS) Ion Channel Assay for rat Potassium Channel, Ca2+ Act., VI (KCaCh) (AID 2283336)
Summary of the method: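 Filter-based scintillation counting of radioligand bound to rat forebrain membrane preparations, measured 1 h after compound addition. Primary screen used 25 uM in duplicate, with concentration-response follow-up; signal decrease relative to DMSO marks activity.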

[13] = molecular target: bovine Gamma-Aminobutyric Acid Type A Receptor BDZ, alpha 5 site (GABARa5), GABRA5 (gene 523515) (UniProt Q08E50); assay: NVS_LGIC_bGABARa5: NovaScreen (NVS) Ligand-Gated Ion Channel Assay for bovine Gamma-Aminobutyric Acid Type A Receptor BDZ, alpha 5 site (GABARa5) (AID 2283323)
Summary of the method: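 Tested first in duplicate at a single 25 uM, with hits re-run in concentration series to a 50 uM maximum. Bovine hippocampal membranes; specific radioligand displacement measured by filter scintillation counting 1 hr post-dose.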

[14] = molecular target: Voltage-gated inwardly rectifying potassium channel KCNH2 (Homo sapiens) (UniProt Q12809); assay: NVS_IC_hKhERGCh: NovaScreen (NVS) Ion Channel Assay for human Potassium Channel ERG (KhERGCh) (AID 2283333)
Summary of the method: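 Membranes from CHO cells expressing human ERG; displacement of radioligand measured by filtration and scintillation after 0.75 h. Single-concentration duplicate screen at 25 uM, then concentration-response for actives; DMSO baseline.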

Sequence of rat Opioid Receptor, Non-selective Binding, Oprm1 (gene 25601) (P33535 whole entry, looked up): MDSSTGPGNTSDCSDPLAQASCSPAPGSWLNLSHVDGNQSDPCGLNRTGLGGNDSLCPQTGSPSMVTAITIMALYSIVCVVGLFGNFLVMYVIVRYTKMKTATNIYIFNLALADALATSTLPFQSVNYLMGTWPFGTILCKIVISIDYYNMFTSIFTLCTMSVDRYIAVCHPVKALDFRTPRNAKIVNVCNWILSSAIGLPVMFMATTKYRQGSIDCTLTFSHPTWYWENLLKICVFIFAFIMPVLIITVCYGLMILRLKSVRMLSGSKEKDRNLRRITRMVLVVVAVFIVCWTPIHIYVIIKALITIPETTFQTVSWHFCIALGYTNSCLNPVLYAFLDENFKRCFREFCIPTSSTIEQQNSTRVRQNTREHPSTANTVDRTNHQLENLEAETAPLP
Sequence of rat Glutamate, AMPA Site (AMPA), Gria1 (gene 50592) (P19490 whole entry, looked up): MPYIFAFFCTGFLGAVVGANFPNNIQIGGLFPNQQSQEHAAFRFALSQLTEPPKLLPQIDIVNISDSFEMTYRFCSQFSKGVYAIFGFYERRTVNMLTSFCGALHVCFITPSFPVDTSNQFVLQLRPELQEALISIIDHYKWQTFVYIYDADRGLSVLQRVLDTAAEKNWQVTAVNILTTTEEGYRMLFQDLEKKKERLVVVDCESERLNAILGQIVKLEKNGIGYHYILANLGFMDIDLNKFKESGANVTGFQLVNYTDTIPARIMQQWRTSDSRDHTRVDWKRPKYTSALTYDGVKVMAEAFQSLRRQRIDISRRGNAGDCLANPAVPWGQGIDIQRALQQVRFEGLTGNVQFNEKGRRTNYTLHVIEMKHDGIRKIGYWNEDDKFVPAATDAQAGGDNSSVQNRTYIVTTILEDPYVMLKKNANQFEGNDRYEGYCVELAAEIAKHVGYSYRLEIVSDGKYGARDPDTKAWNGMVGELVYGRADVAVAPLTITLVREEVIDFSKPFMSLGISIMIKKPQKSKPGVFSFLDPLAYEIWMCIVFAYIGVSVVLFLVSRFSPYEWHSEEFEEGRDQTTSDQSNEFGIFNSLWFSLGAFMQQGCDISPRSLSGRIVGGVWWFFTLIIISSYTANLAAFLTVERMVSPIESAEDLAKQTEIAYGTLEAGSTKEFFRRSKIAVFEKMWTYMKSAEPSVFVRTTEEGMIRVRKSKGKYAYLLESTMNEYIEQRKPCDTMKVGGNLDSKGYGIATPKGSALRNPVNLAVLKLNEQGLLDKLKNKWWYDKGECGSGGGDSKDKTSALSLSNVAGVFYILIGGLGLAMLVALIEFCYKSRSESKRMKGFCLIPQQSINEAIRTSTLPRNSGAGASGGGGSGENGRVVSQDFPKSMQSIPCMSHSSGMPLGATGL
Sequence of rat Peripheral-type Benzodiazepine Receptor (PBR), Tspo (gene 24230) (P16257 whole entry, looked up): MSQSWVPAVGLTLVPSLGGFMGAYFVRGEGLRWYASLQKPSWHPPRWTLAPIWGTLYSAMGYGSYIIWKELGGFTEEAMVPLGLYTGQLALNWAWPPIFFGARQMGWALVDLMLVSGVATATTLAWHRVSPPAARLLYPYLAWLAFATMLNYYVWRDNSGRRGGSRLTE
Sequence of human Peripheral-type Benzodiazepine Receptor (PBR), TSPO (gene 706) (P30536 whole entry, looked up): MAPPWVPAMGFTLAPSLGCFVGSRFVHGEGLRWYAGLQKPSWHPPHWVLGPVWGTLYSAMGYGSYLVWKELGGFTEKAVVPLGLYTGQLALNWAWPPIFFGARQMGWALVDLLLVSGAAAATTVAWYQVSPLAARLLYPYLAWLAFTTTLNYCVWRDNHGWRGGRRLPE
Sequence of Voltage-gated inwardly rectifying potassium channel KCNH2 (Homo sapiens) (Q12809 whole entry, looked up): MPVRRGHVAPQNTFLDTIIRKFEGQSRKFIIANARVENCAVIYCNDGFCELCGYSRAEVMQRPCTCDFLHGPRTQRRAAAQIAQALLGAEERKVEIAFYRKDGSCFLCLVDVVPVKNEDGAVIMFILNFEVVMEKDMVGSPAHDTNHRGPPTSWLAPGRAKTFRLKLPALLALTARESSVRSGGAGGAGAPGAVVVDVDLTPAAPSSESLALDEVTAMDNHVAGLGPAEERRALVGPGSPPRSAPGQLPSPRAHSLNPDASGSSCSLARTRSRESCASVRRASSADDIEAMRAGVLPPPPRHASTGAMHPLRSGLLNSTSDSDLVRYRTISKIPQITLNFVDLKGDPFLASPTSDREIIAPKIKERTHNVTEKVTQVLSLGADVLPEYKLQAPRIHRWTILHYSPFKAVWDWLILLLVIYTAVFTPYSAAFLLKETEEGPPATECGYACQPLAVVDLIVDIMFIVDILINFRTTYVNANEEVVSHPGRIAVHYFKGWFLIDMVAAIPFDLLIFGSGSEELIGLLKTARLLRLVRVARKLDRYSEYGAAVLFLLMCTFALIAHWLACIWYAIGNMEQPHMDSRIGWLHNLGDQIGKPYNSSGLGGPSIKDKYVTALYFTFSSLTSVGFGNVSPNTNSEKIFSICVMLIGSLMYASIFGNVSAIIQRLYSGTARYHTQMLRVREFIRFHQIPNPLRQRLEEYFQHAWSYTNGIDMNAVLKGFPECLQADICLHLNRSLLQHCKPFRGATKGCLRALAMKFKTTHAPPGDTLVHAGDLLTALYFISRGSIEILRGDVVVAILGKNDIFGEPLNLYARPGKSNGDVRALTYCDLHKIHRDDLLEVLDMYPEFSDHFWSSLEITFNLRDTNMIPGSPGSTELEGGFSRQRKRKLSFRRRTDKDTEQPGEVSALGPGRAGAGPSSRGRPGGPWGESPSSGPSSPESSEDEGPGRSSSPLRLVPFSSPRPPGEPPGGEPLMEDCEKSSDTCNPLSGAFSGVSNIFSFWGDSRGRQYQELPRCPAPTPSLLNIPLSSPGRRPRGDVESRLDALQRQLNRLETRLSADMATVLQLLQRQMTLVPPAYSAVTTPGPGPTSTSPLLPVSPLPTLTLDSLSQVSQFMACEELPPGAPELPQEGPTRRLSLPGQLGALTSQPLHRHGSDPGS
Sequence of rat Gamma-Aminobutyric Acid Type A Receptor, Non-Selective (GABAR-NonSelective), Gabra1 (gene 29705) (P62813 whole entry, looked up): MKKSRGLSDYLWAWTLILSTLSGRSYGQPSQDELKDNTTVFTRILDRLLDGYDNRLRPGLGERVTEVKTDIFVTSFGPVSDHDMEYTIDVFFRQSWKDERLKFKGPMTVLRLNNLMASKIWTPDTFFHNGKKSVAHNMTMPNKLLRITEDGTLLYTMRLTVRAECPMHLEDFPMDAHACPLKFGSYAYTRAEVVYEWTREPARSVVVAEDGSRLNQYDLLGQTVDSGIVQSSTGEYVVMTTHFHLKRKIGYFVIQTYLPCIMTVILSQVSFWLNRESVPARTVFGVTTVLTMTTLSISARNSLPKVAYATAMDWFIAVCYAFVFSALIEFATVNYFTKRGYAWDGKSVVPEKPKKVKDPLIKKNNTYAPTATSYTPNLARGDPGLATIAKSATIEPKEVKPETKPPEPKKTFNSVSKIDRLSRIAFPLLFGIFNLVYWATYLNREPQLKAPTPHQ
Sequence of bovine Gamma-Aminobutyric Acid Type A Receptor Agonist (GABAR Agonist), GABRA1 (gene 780973) (P08219 whole entry, looked up): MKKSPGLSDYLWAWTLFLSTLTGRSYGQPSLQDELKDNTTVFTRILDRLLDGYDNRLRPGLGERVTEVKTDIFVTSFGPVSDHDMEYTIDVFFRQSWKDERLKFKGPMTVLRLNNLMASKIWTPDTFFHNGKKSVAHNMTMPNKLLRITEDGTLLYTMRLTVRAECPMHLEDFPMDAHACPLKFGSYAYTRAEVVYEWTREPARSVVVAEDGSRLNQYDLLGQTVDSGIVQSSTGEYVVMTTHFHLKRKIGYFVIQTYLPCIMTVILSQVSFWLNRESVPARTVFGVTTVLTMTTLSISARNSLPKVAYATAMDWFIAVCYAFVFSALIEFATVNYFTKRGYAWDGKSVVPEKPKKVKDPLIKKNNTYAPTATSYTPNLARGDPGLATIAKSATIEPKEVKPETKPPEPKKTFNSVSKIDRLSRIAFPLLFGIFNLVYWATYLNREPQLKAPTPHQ
Sequence of bovine Gamma-Aminobutyric Acid Type A Receptor BDZ, alpha 5 site (GABARa5), GABRA5 (gene 523515) (Q08E50 whole entry, looked up): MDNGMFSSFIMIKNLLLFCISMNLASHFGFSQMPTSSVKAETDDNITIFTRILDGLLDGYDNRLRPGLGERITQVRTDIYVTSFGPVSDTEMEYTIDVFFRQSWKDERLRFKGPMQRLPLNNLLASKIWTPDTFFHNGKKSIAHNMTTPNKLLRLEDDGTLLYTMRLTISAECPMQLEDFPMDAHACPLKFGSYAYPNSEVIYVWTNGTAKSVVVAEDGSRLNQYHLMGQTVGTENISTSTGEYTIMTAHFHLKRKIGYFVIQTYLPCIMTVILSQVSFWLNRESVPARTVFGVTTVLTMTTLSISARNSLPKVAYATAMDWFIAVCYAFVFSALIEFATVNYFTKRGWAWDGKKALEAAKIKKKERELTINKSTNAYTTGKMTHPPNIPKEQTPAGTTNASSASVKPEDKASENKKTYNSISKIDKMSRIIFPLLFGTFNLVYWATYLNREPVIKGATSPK
Sequence of Small conductance calcium-activated potassium channel protein 1 (Rattus norvegicus) (P70606 whole entry, looked up): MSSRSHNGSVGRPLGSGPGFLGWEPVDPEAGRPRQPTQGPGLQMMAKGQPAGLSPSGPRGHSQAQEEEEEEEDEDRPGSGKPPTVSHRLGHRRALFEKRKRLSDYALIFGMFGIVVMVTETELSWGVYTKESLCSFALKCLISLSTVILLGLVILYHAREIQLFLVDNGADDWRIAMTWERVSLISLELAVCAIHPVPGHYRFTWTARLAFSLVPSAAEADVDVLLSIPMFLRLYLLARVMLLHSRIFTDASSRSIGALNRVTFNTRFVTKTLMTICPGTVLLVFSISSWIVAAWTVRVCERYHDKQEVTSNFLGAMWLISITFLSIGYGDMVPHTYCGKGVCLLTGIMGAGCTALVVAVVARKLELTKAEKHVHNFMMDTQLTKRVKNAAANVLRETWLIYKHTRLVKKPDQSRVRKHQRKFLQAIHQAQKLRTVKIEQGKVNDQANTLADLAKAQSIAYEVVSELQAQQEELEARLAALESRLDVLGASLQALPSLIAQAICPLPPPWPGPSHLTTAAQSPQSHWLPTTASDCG

O=Cc1ccccc1C=O
AC50 [1]: 13.5 µM (active)

CN(C)C(=O)NC1(c2ccccc2)CCN(CC[C@@]2(c3ccc(F)c(F)c3)CN(C(=O)c3ccccc3)CCO2)CC1
AC50 [2]: 2.1 µM (active)
AC50 [3]: 3.38 µM (active)
AC50 [4]: 6.43 µM (active)
AC50 [5]: 2.2 µM (active)

CCN(CC)CCOc1ccc(C(=C(Cl)c2ccccc2)c2ccccc2)cc1
AC50 [4]: 1.99 µM (active)
AC50 [6]: 0.672 µM (active)
outcome [6]: inactive
AC50 [5]: 1.02 µM (active)

Cc1cc(Cc2ccc(N)c(C)c2)ccc1N
outcome (NCBI gene 24521): inactive
outcome [7]: inactive
outcome [6]: inactive
outcome [8]: inactive

NC(=Nc1ccccc1)Nc1ccccc1
outcome [2]: inactive
outcome [4]: inactive
outcome [9]: inactive
AC50 [5]: 40.6 µM (active)

CCOCCOCCO
outcome (NCBI gene 24521): inactive

CCCCC(CC)COP(=O)(OCC(CC)CCCC)OCC(CC)CCCC (stereo not given)
outcome [4]: inactive
outcome [1]: inactive

CCc1nc(N)nc(N)c1-c1ccc(Cl)cc1
outcome [2]: inactive
AC50 [4]: 3.65 µM (active)
AC50 [10]: 64.8 nM (active)
outcome [8]: inactive
AC50 [5]: 8.32 µM (active)
AC50 [11]: 8.29 µM (active)

COc1ccc(OC(F)(F)F)cc1CN[C@H]1CCCN[C@H]1c1ccccc1
AC50 [2]: 25 µM (active)
outcome (NCBI gene 24521): inactive
AC50 [4]: 0.623 µM (active)
outcome [1]: inactive
AC50 [10]: 2000 nM (active)
outcome [12]: inactive
AC50 [5]: 1.24 µM (active)

COc1ccc(C(=O)Nc2nc3ccccc3c(NCc3ccccc3)c2C#N)cc1
outcome [13]: inactive

COC(=O)[C@H]1[C@H]2C[C@@H]3c4[nH]c5cc(OC)ccc5c4CCN3C[C@H]2C[C@@H](OC(=O)c2cc(OC)c(OC)c(OC)c2)[C@@H]1OC
AC50 [2]: 8.39 µM (active)
AC50 [3]: 11.6 µM (active)
AC50 [4]: 5.49 µM (active)
outcome [14]: inactive
AC50 [5]: 6.93 µM (active)

O=C(N[C@@H](c1ccccc1)[C@@H]1CCCCN1)c1cccc(C(F)(F)F)c1Cl
AC50 [2]: 12.8 µM (active)
AC50 [4]: 1.27 µM (active)
AC50 [6]: 17.9 µM (active)
AC50 [14]: 32.9 µM (active)
AC50 [8]: 25 µM (active)
AC50 [5]: 0.967 µM (active)
